Each structure is given as a SMILES string. For some assays here: Results with a measured potency or affinity are listed apart.

Holding throughout (parameters): scale not given: direction of the effect not stated beside the values
Assay [1] addresses Protein translocase subunit SecA (Escherichia coli (strain K12)) (UniProt P10408). The assay is described as follows: Assay to Identify E. coli SecA ATPase Inhibitors. It is filed as functional. The settings on record: 30 µM.
Assay [2] concerns the target T1, Ubiquitin-activating enzyme e1, putative (Leishmania donovani (strain BPK282A1)) (UniProt E9BSI1).
T1 sequence (whole entry): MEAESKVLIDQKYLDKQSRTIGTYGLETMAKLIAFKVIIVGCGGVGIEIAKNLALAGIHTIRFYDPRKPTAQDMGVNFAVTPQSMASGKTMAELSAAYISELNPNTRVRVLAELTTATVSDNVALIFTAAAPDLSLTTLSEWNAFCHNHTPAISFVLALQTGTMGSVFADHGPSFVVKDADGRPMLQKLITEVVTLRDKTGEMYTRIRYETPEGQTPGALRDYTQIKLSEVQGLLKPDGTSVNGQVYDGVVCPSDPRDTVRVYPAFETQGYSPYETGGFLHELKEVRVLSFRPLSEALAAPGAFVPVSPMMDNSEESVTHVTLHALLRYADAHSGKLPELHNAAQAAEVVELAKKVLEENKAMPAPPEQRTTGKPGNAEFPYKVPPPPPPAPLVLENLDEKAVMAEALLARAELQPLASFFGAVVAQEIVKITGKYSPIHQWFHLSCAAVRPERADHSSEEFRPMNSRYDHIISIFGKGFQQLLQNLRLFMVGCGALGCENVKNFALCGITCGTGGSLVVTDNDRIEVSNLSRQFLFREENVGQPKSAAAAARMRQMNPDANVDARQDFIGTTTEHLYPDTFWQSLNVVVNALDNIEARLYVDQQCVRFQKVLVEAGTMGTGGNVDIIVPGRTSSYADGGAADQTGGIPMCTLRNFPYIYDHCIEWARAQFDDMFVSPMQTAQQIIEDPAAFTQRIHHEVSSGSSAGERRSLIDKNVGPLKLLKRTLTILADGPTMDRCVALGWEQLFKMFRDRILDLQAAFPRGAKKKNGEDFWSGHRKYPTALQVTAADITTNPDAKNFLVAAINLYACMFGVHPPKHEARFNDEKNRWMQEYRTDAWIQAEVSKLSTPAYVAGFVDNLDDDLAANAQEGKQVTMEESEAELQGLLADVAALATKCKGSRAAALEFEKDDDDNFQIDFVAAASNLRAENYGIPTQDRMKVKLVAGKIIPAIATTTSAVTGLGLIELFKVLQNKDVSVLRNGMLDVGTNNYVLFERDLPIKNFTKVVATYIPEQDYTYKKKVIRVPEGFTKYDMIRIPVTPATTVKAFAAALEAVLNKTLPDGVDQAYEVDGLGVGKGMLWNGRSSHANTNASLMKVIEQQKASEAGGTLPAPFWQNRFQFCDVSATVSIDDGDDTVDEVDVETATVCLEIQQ
Briefly: Leishmania donovani Ubiquitin Activating Enzyme (LdE1). Conditions: 30 µM. It is filed as functional.

Assay [3] has as its target T2, Aspartate--tRNA(Asp/Asn) ligase (Mycobacterium tuberculosis (strain ATCC 25618 / H37Rv)) (UniProt P9WFW3). Also: in the data most compounds retested in dose-response had high values.
T2 sequence (whole entry): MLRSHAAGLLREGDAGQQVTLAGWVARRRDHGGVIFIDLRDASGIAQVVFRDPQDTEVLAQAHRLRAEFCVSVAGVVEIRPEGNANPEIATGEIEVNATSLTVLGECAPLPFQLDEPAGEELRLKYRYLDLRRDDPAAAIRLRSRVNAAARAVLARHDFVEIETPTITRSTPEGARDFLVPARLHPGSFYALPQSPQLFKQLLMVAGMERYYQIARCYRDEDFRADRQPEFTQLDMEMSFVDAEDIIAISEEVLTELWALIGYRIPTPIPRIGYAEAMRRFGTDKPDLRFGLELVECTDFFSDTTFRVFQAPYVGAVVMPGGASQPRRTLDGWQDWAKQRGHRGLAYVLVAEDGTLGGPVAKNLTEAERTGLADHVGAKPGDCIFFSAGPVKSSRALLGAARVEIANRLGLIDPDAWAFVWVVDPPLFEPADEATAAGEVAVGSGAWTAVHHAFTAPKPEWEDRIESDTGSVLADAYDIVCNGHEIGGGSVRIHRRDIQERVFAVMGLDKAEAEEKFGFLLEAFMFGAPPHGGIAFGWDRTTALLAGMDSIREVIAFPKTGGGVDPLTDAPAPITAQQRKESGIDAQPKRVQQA
Briefly: Assay for Asp RNA synthetase-1 from Mycobacterium tuberculosis. It is filed as functional. Conditions: 30 µM.

The target in assay [4] is AMP-activated protein kinase, AMPK (Homo sapiens) (UniProt P54646+O43741+P54619+Q9UGJ0+Q9Y478+Q13131+Q9UGI9). Briefly: AMP-dependent Kinase enzyme assay. An in vitro enzyme assay that detects ADP turnover that is directly proportional to AMPK activity. This uses naive AMPK that is activated during the assay with MK-8722. In kind it is functional. The settings on record: 30 µM.

Assay [5] has as its target Sialic acid-binding Ig-like lectin 9 (Homo sapiens) (UniProt Q9Y336). Briefly: Hs-Siglec9 ALPHAscreen SOP 20170721. Conditions: 10 µM. (In Alpha technology, singlet oxygen from a donor bead excites a nearby acceptor bead.)
Assay [6] relates to Trypanosoma cruzi. The assay is described as follows: Trypanosoma cruzi phosphomannomutase and mannose-1-phosphate guanylyltransferase assay. It is filed as functional. The settings on record: 10 µM.
For assay [7], the target named is T3, Arginase-2, mitochondrial (Homo sapiens) (UniProt P78540).
T3 sequence (whole entry): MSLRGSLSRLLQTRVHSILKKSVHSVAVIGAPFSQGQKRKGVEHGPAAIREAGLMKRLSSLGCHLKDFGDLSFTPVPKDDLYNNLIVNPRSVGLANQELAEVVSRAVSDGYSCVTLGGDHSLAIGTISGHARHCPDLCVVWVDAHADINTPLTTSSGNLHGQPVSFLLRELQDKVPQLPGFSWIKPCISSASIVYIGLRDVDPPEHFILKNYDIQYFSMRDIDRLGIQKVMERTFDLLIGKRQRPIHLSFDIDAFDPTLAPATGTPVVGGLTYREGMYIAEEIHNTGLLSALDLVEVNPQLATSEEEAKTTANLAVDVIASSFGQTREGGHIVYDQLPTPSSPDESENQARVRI
Briefly: in vitro enzyme assay to detect the production of urea directly proportional to the activity of Arginase II. Also: in the data most compounds retested in dose-response had high values. It is filed as functional. The settings on record: 33.3 µM.

Assay [8] addresses T4, Proteasome subunit beta (Trypanosoma cruzi) (UniProt O96673).
T4 sequence (whole entry): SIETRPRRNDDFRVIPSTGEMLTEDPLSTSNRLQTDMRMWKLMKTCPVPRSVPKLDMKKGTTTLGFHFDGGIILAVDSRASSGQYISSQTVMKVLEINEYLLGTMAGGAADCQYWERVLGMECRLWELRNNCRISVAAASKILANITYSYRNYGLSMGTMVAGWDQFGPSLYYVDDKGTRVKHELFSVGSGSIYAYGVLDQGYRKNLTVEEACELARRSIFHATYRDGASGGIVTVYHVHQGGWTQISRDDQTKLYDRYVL
Briefly: Trypanosoma cruzi proteasome chymotrypsin-like activity (TcProtChymo) assay. Also: in the data most compounds retested in dose-response had high values. It is filed as functional. Conditions: 9.37 µM.

The species named for assay [9] is Homo sapiens. Briefly: To identify inhibition of the IFN signalling (Jak-Stat) pathway via expression of an eGFP reporter gene under the control of an IFN-stimulated response element (ISRE) containing MxA promoter. In kind it is functional. Conditions: 30 µM.
Assay [10] deals with Shiga toxin 2 (Escherichia coli O157:H7) (UniProt P09385+P09386). Briefly: E. coli 0.157:H7 Shiga Toxin SOP - stx2 screening assay. In kind it is functional. The settings on record: 30 µM.
Assay [11] addresses T5, Tyrosyl-tRNA synthetase, putative (Trypanosoma cruzi (strain CL Brener)) (UniProt Q4DSP6).
T5 sequence (whole entry): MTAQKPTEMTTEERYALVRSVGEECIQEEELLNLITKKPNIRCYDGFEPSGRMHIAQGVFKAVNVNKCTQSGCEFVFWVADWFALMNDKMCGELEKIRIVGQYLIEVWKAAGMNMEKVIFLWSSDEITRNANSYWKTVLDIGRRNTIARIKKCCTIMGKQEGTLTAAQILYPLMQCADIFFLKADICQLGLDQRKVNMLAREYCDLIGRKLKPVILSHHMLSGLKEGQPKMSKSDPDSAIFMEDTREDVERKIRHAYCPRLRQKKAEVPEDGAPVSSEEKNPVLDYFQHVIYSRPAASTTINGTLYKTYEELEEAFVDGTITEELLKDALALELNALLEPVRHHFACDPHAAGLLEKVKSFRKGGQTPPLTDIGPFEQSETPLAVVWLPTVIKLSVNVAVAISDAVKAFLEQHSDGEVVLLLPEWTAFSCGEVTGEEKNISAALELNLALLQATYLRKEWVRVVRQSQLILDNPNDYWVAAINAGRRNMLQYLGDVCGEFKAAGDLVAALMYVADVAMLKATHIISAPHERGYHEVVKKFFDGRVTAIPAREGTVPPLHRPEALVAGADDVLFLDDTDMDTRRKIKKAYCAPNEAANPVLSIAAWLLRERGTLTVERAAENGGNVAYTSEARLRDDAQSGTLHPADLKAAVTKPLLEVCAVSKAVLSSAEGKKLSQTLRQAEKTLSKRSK
Briefly: Trypanosoma cruzi tyrosyl tRNA synthetase (TcYRS) _High Tyrosine SOP. Also: in the data most compounds retested in dose-response had high values. Conditions: 30 µM. It is filed as functional.

For assay [12], the target named is T5, Tyrosyl-tRNA synthetase, putative (Trypanosoma cruzi (strain CL Brener)). The assay is described as follows: Trypanosoma cruzi tyrosyl tRNA synthetase (TcYRS) SOP. Conditions: 30 µM. In kind it is functional.
In assay [13] the target is Chromo domain-containing protein 1 (Saccharomyces cerevisiae (strain ATCC 204508 / S288c) (Baker's yeast)) (UniProt P32657). Briefly: ScCHD-1 Enzyme Inhibition Assay. Also: in the data most compounds retested in dose-response had high values. Conditions: 30 µM. It is filed as functional.
Chain of Chromo domain-containing protein 1 (Saccharomyces cerevisiae (strain ATCC 204508 / S288c) (Baker's yeast)) (P32657 whole entry, the tested form may be a part): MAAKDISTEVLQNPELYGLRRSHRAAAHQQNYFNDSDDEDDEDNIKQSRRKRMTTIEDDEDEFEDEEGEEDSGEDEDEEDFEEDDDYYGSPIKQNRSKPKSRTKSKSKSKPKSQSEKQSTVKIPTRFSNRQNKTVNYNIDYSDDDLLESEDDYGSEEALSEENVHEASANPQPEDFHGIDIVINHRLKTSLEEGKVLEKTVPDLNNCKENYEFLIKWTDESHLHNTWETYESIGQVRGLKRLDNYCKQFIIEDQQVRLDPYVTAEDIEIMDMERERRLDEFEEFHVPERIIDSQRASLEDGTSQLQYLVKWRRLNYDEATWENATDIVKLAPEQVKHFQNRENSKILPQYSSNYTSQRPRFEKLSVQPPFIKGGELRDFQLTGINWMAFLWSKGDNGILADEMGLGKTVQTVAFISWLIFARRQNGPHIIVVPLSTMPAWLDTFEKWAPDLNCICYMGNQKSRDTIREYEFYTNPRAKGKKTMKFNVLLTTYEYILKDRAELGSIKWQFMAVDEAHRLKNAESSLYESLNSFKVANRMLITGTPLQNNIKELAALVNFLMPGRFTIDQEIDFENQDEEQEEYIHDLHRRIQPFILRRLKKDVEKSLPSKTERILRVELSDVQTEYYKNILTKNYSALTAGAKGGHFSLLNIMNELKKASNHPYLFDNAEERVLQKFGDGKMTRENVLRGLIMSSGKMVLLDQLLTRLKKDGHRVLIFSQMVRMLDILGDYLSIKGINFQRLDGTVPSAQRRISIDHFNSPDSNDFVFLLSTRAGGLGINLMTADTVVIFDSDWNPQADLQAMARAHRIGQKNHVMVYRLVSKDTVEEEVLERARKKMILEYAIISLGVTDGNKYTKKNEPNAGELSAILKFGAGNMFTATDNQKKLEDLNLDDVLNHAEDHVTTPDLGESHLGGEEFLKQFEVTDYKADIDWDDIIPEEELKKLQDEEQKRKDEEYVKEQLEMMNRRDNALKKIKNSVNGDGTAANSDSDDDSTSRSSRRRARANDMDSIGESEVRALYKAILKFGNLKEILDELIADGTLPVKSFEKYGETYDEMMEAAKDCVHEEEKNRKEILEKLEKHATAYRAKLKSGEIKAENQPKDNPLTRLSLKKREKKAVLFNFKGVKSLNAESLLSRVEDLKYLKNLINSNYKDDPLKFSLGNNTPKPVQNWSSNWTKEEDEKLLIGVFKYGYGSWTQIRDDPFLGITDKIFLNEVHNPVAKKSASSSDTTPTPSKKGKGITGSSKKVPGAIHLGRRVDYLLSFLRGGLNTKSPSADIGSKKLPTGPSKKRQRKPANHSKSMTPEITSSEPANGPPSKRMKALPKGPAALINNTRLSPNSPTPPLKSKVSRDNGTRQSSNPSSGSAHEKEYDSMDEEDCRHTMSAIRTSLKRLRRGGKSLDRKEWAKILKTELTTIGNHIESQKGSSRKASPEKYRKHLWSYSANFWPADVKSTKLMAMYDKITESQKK

Chain of Sialic acid-binding Ig-like lectin 9 (Homo sapiens) (Q9Y336 whole entry): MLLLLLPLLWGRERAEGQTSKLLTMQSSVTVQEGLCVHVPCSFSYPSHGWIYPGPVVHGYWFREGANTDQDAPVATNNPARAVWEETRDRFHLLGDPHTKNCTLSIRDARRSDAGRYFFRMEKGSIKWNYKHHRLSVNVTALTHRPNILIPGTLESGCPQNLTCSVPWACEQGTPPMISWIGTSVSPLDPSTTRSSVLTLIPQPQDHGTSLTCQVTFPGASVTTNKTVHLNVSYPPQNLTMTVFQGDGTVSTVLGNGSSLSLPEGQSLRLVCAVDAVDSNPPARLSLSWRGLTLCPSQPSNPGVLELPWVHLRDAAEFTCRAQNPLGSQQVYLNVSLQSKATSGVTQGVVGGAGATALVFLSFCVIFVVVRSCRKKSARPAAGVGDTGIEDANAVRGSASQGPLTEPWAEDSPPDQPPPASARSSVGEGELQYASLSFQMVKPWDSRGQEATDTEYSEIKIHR
Chain of Protein translocase subunit SecA (Escherichia coli (strain K12)) (P10408 whole entry): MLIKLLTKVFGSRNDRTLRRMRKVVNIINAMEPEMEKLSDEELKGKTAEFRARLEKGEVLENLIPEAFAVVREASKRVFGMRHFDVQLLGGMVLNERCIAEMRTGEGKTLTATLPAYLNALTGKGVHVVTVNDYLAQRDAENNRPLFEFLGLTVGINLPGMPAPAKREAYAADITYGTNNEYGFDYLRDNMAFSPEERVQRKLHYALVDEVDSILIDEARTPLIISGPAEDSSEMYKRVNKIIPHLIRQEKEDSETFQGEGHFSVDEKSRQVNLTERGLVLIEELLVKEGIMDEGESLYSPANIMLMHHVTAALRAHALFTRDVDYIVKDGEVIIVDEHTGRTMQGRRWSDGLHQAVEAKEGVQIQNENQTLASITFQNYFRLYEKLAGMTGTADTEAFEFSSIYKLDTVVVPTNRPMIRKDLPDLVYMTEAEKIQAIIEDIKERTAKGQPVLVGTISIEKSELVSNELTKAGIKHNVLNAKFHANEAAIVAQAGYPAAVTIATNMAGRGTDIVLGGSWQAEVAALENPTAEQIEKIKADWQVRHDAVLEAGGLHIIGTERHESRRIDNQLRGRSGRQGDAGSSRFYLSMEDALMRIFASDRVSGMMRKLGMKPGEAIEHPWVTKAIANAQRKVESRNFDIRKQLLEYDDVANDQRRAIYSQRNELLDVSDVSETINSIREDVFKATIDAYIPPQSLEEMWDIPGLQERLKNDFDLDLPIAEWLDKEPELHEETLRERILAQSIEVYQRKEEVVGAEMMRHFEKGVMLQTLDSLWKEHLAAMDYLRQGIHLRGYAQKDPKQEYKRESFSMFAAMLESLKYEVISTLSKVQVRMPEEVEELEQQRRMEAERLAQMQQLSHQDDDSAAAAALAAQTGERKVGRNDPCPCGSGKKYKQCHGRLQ

As for `COc1cccc(CCNCc2c(C)nn(C)c2N(C)C)c1`, the Percent Effect in [1] was -3.25%; in assay [2] it was 10.5%; in [3] it was -2.61%; in [4], -2.73%; in assay [5], 0.941%; in [6], -4.13%. Moreover, the Percent Effect in assay [7] is -3.45%; in [8], 13.4%; in assay [9] it was -20.1%; in assay [10], 28.4%; in [11], 3.43%; in assay [12], 12.2%. Further, in [13], the Percent Effect was -4.73%.

For `Cn1cc(CN2CC[C@H]3CO[C@H](CNc4ncccn4)[C@H]3C2)cn1`, the Percent Effect is -1.24% in assay [1]; 13.3% in assay [2]; -0.0582% in [3]; 1.6% in assay [4]; -7.11% in assay [5]; 5.02% in assay [6]. The Percent Effect in assay [7] is -57.2%; in assay [8] it was 9.4%; in assay [9], 3.12%; in [10] it was -32.2%; in assay [11], 7.29%; in [12] it was 22.5%. The Percent Effect in assay [13] is -6.99%.

Take `Cc1n[nH]c2c1C(c1cnn(C)c1)SCC(=O)N2` (stereo not given): the Percent Effect is -5.19% in assay [1]; 1.33% in assay [2]; -2.64% in assay [3]; 11.3% in assay [4]; 3.08% in assay [5]; -2.16% in assay [6]. The Percent Effect in assay [7] is -11.4%; in assay [8], 11.8%; in assay [9], 6.26%; in assay [10], -3.86%; in [11], 3.17%; in assay [12] it was 12.8%. In [13], the Percent Effect is -9.44%.

On to `COc1ccc(-c2n[nH]cc2C2SCC(=O)Nc3[nH]ncc32)cc1` (stereo not given), for which the Percent Effect in [1] was -3.63%; in assay [2], 0%; in assay [3] it was 0.479%; in [4], 21.7%; in assay [5] it was 3.15%; in assay [6] it was -3.41%. Also, the Percent Effect is -17.8% in [7]; 14.9% in assay [8]; 16.2% in assay [9]; -3.31% in assay [10]; 2.13% in [11]; 7.79% in assay [12]. Also, in [13], the Percent Effect came out at 0.161%.

Take `CCN1CCC2(COCc3cnc(NCC4CC4)nc32)C1` (stereo not given): the Percent Effect in assay [1] is 1.53%; in assay [2], 0%; in assay [3], 0.296%; in assay [4], -4.7%; in assay [5], 2.85%; in assay [6], 5.95%. In addition, the Percent Effect is -2% in assay [7]; 3.68% in assay [8]; 18.1% in assay [9]; -28.9% in assay [10]; 0% in [11]; 8.64% in assay [12]. Besides, in assay [13], the Percent Effect was -0.871%.

For the origin of these results see ChEMBL document CHEMBL3988442, “University of Dundee, Small-Polar-MMV Screening Library” (2021).
